Values joined by “and” are separate entries in the source; they are usually repeats but may differ in a detail not shown here. Equal entries are not always repeated. Inconclusive results are not listed. Active and inactive are the calls of the source. Unless noted, calls come from the whole dose curve; as a rule, active = well fitted curve in the direction sought with a large enough effect in the repeat runs; inconclusive = weak or mixed curves; inactive = no such curve, though single readings can be large; an effect the other way counts as inactive or inconclusive.
Columns and labels:
[1] = qHTS assay for small molecule agonists of the p53 signaling pathway (AID 651631; calls by dose curve; note: nearly all actives have a fitted effect of over 15% in size; note: potency is the fitted concentration of half-maximal effect)
Summary of the method: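 HCT-116 p53RE-bla reporter line, 16 h compound treatment at 37 °C, then fluorescence after 2 h with B/G FRET substrate.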

[2] = qHTS assay for small molecules that induce genotoxicity in human embryonic kidney cells expressing luciferase-tagged ATAD5 (AID 651632); note: nearly all actives have a fitted effect of over 15% in size; note: potency is the fitted concentration of half-maximal effect
Summary of the method: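 Luminescence read-out: after 16 hr compound exposure at 37C, ATAD5-luciferase HEK293T cells received Amplite, 30 min RT, then CCD imaging. A rise in signal marks genotoxic stress.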

[3] = qHTS assay for small molecule agonists of the p53 signaling pathway - cell viability (AID 651633; calls by dose curve;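 note: p53RE-bla HCT reporter cells with a stable beta-lactamase p53 reporter; series mostly up to about 83 µM; nearly all actives have a fitted effect of over 30% in size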)
Summary of the method: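 p53RE-bla cells, seeded at 4,000 per well and rested 5 h at 37 C/5% CO2, received compounds in DMSO for 16 h at 37 C. CellTiter-Glo was then added, and luminescence was read after 30 min at room temperature to gauge cytotoxicity.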

[4] = qHTS assay for small molecule disruptors of the mitochondrial membrane potential - cell viability (AID 720634; calls by dose curve;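 note: human HepG2 liver cancer cells; series mostly up to about 83 µM; nearly all actives have a fitted effect of over 20% in size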)
Summary of the method: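 Luminescence from CellTiter-Glo (ATP content) gave viability in HepG2 cells, read in the same wells as the MMP dye assay after 1 hr compound exposure at 37 C.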

[5] = qHTS assay for small molecule disruptors of the mitochondrial membrane potential (AID 720635); note: potency is the fitted concentration of half-maximal effect
Summary of the method: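 HepG2 cells (2,000/well) attached overnight at 37C, then took compound for 1 hr at 37C, 5% CO2. Mito-MPS dye was added for 30 min; fluorescence was read at 490/535 nm (monomers) and 540/590 nm (aggregates).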

[6] = qHTS assay to test for compound auto fluorescence at 590 nm (red) in HepG2 cells (AID 720674)
Summary of the method: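 Rose Bengal sodium served as the red fluorophore standard. HepG2 monolayers (overnight attachment, MEM with 10% FBS) were exposed to test compounds for 1 hr at 37 C and read at Ex 540/Em 590 nm.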

[7] = qHTS assay to test for compound auto fluorescence at 460 nm (blue) in HEK293 cells (AID 720678)
Summary of the method: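 HEK293, 2,000 cells/well, 10% dialyzed FBS; attach 4-5 hr 37C; pin compound or DMSO; o/n 37C/5% CO2; fluorescence 405/460 nm; triamterene-equivalent units.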

[8] = qHTS assay to test for compound auto fluorescence at 590 nm (red) in HEK293 cells (AID 720679)
Summary of the method: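 Intensity at 540nm excitation and 590nm emission is reported as Rose Bengal sodium-equivalent autofluorescence. Measurements followed overnight exposure (37C, 5% CO2) of HEK293 cells, 2,000 per well, to 23 nL compound.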

[9] = qHTS assay to test for compound auto fluorescence at 535 nm (green) in HEK293 cells (AID 720680)
[10] = qHTS assay to test for compound auto fluorescence at 460 nm (blue) in HEK293 cell free culture (AID 720681)
Summary of the method: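 Test compounds were pinned into cell-free culture medium (DMEM with 10% FBS) and fluorescence was read directly at Ex/Em 405/460 nm. Signals were expressed as fluorescence equivalents of triamterene, with DMSO vehicle as control.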

[11] = qHTS assay to test for compound auto fluorescence at 535 nm (green) in HEK293 cell free culture (AID 720682)
Summary of the method: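 Steps: dispense DMEM/10% FBS into empty wells; pin in compound or DMSO; measure fluorescence at 485/535 nm. Values are fluorescein equivalents.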

[12] = qHTS assay to test for compound auto fluorescence at 590 nm (red) in HEK293 cell free culture (AID 720683)
Summary of the method: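 Tox21 10K library compounds were pinned into cell-free DMEM with 10% FBS and fluorescence was read at excitation 540 nm. Activity is expressed as Rose Bengal sodium equivalency.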

[13] = qHTS assay to test for compound auto fluorescence at 590 nm (red) in HepG2 cell free culture (AID 720684)
Summary of the method: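 Readout: intrinsic compound fluorescence at 590 nm emission after 540 nm excitation, scaled to Rose Bengal sodium. Matrix was cell-free MEM with 10% FBS; DMSO vehicle wells served as control.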

[14] = qHTS assay to test for compound auto fluorescence at 460 nm (blue) in HepG2 cell free culture (AID 720685)
Summary of the method: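 Cell-free plates of MEM plus 10% FBS received 23 nL compound or DMSO vehicle; blue-channel (405/460 nm) intensity scored against triamterene as reference fluorophore.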

[15] = qHTS assay to test for compound auto fluorescence at 535 nm (green) in HepG2 cell free culture (AID 720686)
[16] = qHTS assay to test for compound auto fluorescence at 460 nm (blue) in HepG2 cells (AID 720687)
Summary of the method: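 Cells (2,000/well in MEM with 10% FBS) attached overnight at 37 C, then were exposed to compound or DMSO for 1 hr at 37 C, 5% CO2. Fluorescence read at Ex/Em 405/460 nm, expressed as triamterene-equivalent signal.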

[17] = target: Glucocorticoid receptor (Homo sapiens) (UniProt P04150); assay: qHTS assay to identify small molecule agonists of the glucocorticoid receptor (GR) signaling pathway (AID 720691; active = well fitted activation curve with a large enough effect in the signal ratio in the repeat runs, not every such curve was filed as active; the % refers to the signal ratio)
Chain of Glucocorticoid receptor (Homo sapiens) (P04150 whole entry, looked up): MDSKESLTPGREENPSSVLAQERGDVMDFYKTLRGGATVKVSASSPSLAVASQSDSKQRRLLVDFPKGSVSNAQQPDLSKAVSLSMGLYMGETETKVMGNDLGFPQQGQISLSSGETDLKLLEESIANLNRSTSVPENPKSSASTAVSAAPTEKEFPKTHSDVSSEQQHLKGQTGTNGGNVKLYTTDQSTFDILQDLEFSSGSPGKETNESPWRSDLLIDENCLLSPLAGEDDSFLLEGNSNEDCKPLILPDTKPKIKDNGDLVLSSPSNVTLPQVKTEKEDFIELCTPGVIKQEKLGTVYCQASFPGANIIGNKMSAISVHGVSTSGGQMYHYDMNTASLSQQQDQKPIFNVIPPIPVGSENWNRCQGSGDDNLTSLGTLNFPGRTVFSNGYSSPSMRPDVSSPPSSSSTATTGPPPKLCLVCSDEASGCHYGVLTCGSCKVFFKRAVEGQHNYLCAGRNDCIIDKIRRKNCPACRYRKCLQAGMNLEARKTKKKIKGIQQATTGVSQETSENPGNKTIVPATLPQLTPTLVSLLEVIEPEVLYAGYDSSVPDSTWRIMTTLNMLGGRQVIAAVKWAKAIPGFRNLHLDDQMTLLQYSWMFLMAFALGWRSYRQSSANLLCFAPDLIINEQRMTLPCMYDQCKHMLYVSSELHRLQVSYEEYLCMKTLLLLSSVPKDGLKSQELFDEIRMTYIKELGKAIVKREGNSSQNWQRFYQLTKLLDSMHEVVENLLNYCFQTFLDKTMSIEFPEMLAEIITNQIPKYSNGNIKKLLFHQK
Summary of the method: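 HeLa GR-bla reporter line; cells pre-incubated 4 h, compound in DMSO 18 h at 37 C; LiveBLAzer B/G FRET substrate 2 h RT; fluorescence intensity read-out.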

[18] = target: Glucocorticoid receptor (Homo sapiens) (UniProt P04150); assay: qHTS assay to identify small molecule antagonists of the glucocorticoid receptor (GR) signaling pathway (AID 720692; active = well fitted inhibition curve with a large enough effect in the signal ratio in the repeat runs, not every such curve was filed as active; the % refers to the signal ratio; note: potency is the fitted concentration of half-maximal effect)
Summary of the method: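 Read-out: beta-lactamase FRET substrate fluorescence, 2 h at room temperature, in HeLa cells stably carrying a GRE-driven bla reporter. Compounds were co-incubated with 5 nM dexamethasone agonist (final) for 18 h at 37 C.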

[19] = qHTS assay to test for compound auto fluorescence at 535 nm (green) in HepG2 cells (AID 720675)
[20] = qHTS assay for small molecules that induce genotoxicity in human embryonic kidney cells expressing luciferase-tagged ATAD5 - cell viability (AID 651634; calls by dose curve; note: nearly all actives have a fitted effect of over 25% in size)
Summary of the method: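 HEK293T ATAD5-luc cells, 2,000/well; compound 15.5 hr, 37C/5% CO2; CellTiter-Fluor 30 min, 37C; fluorescence read.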
% is set by controls: 0 for no effect and ±100 for the full control effect.

Nc1ccc(C(=O)O)c(O)c1
inactive: Potency [1] | Potency [2] | Potency [3] | Potency [4] | Potency [5] | Potency [6] | Potency [7] | Potency [8] | Potency [9] | Potency [10] | Potency [11] | Potency [12] | Potency [13] | Potency [14] | Potency [15] | Potency [16] | Potency [17] | Potency [18]

CCCCC(CC)CN1CN(CC(CC)CCCC)CC(C)(N)C1 (stereo not given)
inactive: Potency [1] | Potency [2] | Potency [3] | Potency [4] | Potency [5] | fluorescence, relative to Rose Bengal [6] 0.775% [at 18.6 µM] | fluorescence, % of fluorescein control [19] 0.0031% [at 18.6 µM] | fluorescence, % of triamterene [7] -0.206% [at 18.6 µM] | fluorescence, % of fluorescent control [8] -0.0426% [at 18.6 µM] | fluorescence, % of fluorescent control [10] -0.0323% [at 18.6 µM] | activity change [11] 0.0339% [at 18.6 µM, active compounds read high] | fluorescence, % of fluorescent control [12] -0.232% [at 18.6 µM] | fluorescence, % of Rose Bengal [13] 0.0615% [at 18.6 µM] | fluorescence, % of fluorescent control [14] -0.127% [at 18.6 µM] | fluorescence, % of fluorescein control [15] -0.051% [at 18.6 µM] | fluorescence, % of fluorescent control [16] -0.0067% [at 18.6 µM]

CCOC(=O)Cn1cccc1-c1nc(-c2ccc(OC)cc2)c(-c2ccc(OC)cc2)s1
active: Potency [1] 29.8 µM
inactive: Potency [3] | Potency [20] | Potency [4] | Potency [5] | Potency [6] | Potency [19] | Potency [7] | Potency [8] | Potency [9] | Potency [10] | Potency [11] | Potency [12] | Potency [13] | Potency [14] | Potency [15] | Potency [16] | Potency [17]

CC(=O)c1ccc(C(C)=O)cc1
inactive: Potency [1] | Potency [3] | Potency [20] | Potency [4] | Potency [5] | Potency [6] | Potency [19] | Potency [7] | Potency [8] | Potency [9] | Potency [10] | Potency [11] | Potency [12] | Potency [13] | Potency [14] | Potency [15] | Potency [16] | Potency [17] | Potency [18]

C=C(CC)C(=O)c1ccc(OCC(=O)O)c(Cl)c1Cl
inactive: Potency [2] | Potency [20] | Potency [4] | Potency [6] | Potency [19] | Potency [7] | Potency [8] | Potency [9] | Potency [10] | Potency [11] | Potency [12] | Potency [13] | Potency [14] | Potency [15] | Potency [17]
active: Potency [1] 11.9 µM and 9.62 µM

FC(F)(F)c1cccc(Cl)c1
inactive: Potency [1] | Potency [2] | Potency [3] | Potency [4] | Potency [6] | Potency [19] | Potency [7] | Potency [9] | Potency [10] | Potency [11] | Potency [12] | Potency [13] | Potency [14] | Potency [15] | Potency [16] | Potency [17] | Potency [18]

O=C(O)c1cc(N=Nc2ccc([N+](=O)[O-])cc2)ccc1O
active: Potency [2] 15.1 µM | Potency [5] 53.5 µM | Potency [18] 27 µM
inactive: Potency [1] | Potency [3] | Potency [6] | Potency [7] | Potency [8] | Potency [9] | Potency [10] | Potency [11] | Potency [12] | Potency [13] | Potency [14] | Potency [15] | Potency [16]

CC(C)(C)CC(C)(C)c1ccc(Nc2ccc(C(C)(C)CC(C)(C)C)cc2)cc1
inactive: activation [1] -6.72% [at 8.3 µM] | activity change, negative = cytotoxicity [3] -13.1% [at 8.08 µM] | activity, negative = cytotoxicity [20] 13.9% [at 8.08 µM] | activity change, negative = cytotoxicity [4] 4.18% [at 8.08 µM] | ratio activity, negative = MMP loss [5] 34.3% [at 8.08 µM] | fluorescence, relative to Rose Bengal [6] 0.212% [at 3.72 µM] | fluorescence, % of fluorescein control [19] 0.0549% [at 3.72 µM] | fluorescence, % of triamterene [7] -0.186% [at 3.72 µM] | fluorescence, % of fluorescent control [8] -0.94% [at 3.72 µM] | fluorescence, % of fluorescein [9] -0.0015% [at 3.72 µM] | activity change [11] 0.0494% [at 3.72 µM, active compounds read high] | fluorescence, % of fluorescent control [12] 0.0404% [at 3.72 µM] | fluorescence, % of Rose Bengal [13] 0.189% [at 3.72 µM] | fluorescence, % of fluorescent control [14] 0.0515% [at 3.72 µM] | fluorescence, % of fluorescein control [15] 0.0526% [at 3.72 µM] | fluorescence, % of fluorescent control [16] 0.0384% [at 3.72 µM] | activation [17] -1.13% [at 6.9 µM] | activity change, negative = inhibition [18] -25.8% [at 7.04 µM]

NC[C@H]1O[C@H](O[C@H]2[C@H](O[C@@H]3O[C@H](CO)[C@@H](O)[C@H]3O)C(O)[C@H](N)C[C@@H]2N)[C@H](N)[C@@H](O)[C@@H]1O (stereo not given in full)
inactive: Potency [1] | Potency [2] | Potency [20] | Potency [4] | fluorescence, % of fluorescein control [19] 0.155% [at 18.6 µM] | fluorescence, % of triamterene [7] -0.0357% [at 18.6 µM] | fluorescence, % of fluorescent control [8] 0.971% [at 18.6 µM] | fluorescence, % of fluorescein [9] -0.0694% [at 18.6 µM] | fluorescence, % of fluorescent control [10] -0.0104% [at 18.6 µM] | activity change [11] -0.144% [at 18.6 µM, active compounds read high] | fluorescence, % of fluorescent control [12] 0.335% [at 18.6 µM] | fluorescence, % of Rose Bengal [13] -0.0591% [at 18.6 µM] | fluorescence, % of fluorescent control [14] 0.0653% [at 18.6 µM] | fluorescence, % of fluorescein control [15] -0.0227% [at 18.6 µM] | fluorescence, % of fluorescent control [16] -0.0247% [at 18.6 µM] | Potency [17] | Potency [18]

CC(C)(c1cc(Br)c(OCC(Br)CBr)c(Br)c1)c1cc(Br)c(OCC(Br)CBr)c(Br)c1 (stereo not given)
inactive: Potency [1] | Potency [2] | Potency [3] | Potency [20] | Potency [6] | Potency [7] | Potency [10] | Potency [11] | Potency [12] | Potency [13] | Potency [14] | Potency [15] | Potency [17] | Potency [18]

CCCCN(CCCC)CC(O)c1cc(Cl)cc2c1-c1ccc(Cl)cc1/C2=C/c1ccc(Cl)cc1 (stereo not given)
inactive: Potency [1] | Potency [2] | Potency [3] | Potency [4] | Potency [6] | Potency [7] | Potency [8] | Potency [9] | Potency [10] | Potency [11] | Potency [12] | Potency [13] | Potency [15] | Potency [16] | Potency [17]

CCc1ccc(Br)cc1
inactive: Potency [1] | Potency [2] | Potency [3] | Potency [4] | Potency [5] | Potency [6] | Potency [19] | Potency [8] | Potency [10] | Potency [11] | Potency [12] | Potency [13] | Potency [14] | Potency [15] | Potency [17] | Potency [18]

From PubChem BioAssay (Tox21)
